Hits are enriched below; roughly 3% of the tested compounds scored in any of these assays.
IP6K1 inh: Primary qHTS assay for small molecule inhibitors of Inositol hexaphosphate kinase 1 (IP6K1) | Inositol hexakisphosphate kinase 1 (Homo sapiens), Q92551 | IP6K1 kinase, ADP-Glo luminescence, 2 h; hits give low values | activity change, % (series mostly up to about 58 µM) | actives 0.81% (n = 140,000) | AID 1645851, 2021; in the data active means activity change below about -25%; further: on the % scale 0 is the no-effect control and ±100 the full control effect
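ADP-Glo luminescence measures ADP made by human IP6K1 during a 2 h RT reaction with ATP/IP6 (mix at 1.3 mM/130 uM); top library doses 57.5 and 19.1 uM final.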
KDM5B inh: Primary screen for KDM5B Histone Demethylases FDH-coupled qHTS; KDM5B demethylase, FDH-coupled NADH fluorescence (FDH is formaldehyde dehydrogenase); Lysine-specific demethylase 5B (Homo sapiens), Q9UGL1; AID 1347165, 2019; Potency, µM (titrated, usually from 57.7 µM), most hits filed as inhibitors; actives 2.6% (n = 220,000); further: potency means the concentration at half of the fitted maximal effect; 0% is about no effect; nearly all actives have a fitted effect of over 70% in size
Target sequence (Q9UGL1 whole entry, looked up): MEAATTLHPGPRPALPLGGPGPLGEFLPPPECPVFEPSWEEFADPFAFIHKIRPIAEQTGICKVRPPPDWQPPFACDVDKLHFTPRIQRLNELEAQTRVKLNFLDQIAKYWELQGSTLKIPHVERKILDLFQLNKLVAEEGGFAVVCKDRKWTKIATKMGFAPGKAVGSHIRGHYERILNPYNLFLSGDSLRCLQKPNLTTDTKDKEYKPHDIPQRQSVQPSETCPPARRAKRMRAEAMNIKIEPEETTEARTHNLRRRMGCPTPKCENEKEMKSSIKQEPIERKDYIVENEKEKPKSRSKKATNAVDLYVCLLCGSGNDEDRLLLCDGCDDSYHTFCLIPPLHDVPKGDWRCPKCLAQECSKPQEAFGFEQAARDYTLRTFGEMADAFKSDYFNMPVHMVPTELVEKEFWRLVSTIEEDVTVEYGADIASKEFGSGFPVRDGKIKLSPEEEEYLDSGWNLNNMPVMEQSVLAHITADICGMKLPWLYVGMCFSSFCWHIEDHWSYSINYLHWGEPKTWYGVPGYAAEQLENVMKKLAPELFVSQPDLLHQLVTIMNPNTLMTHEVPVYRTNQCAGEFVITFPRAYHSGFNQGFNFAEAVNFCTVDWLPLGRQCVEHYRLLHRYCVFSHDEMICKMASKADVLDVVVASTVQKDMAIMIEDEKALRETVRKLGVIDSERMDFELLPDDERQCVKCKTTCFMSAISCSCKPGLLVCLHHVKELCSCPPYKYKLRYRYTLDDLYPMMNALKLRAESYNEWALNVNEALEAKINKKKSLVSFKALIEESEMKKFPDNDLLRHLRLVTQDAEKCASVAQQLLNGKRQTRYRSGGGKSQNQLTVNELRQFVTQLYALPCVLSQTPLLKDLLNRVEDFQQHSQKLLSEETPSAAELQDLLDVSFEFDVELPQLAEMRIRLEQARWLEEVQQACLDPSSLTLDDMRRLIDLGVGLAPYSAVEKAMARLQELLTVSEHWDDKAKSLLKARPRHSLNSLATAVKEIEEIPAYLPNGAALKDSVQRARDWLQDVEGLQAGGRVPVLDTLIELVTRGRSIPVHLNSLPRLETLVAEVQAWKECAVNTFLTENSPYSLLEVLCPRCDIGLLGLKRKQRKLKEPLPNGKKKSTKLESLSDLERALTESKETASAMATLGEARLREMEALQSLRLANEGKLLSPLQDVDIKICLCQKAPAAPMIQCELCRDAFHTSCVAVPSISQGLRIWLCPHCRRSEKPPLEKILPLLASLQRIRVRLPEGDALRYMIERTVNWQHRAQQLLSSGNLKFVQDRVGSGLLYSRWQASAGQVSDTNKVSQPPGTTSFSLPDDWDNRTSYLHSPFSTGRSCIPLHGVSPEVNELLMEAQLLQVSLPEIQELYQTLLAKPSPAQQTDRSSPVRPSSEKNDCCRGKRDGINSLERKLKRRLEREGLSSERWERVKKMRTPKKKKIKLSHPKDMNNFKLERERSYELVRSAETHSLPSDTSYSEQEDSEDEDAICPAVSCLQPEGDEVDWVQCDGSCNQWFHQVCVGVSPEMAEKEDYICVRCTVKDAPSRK
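Coupled FDH/NAD⁺ fluorescence readout. KDM5BΔAP 200 nM final; compound titration, 10 min RT preincubation; substrate mix 12.5 µM H3K4me3, 25 µM 2-OG, 50 µM Fe(II), 100 µM ascorbate, 0.25 mM NAD⁺, 0.25 U/mL FDH; ΔRFU over 30 min.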
HEK293 viab: GF-AFC viability counterscreen for inhibitors of alpha-synuclein gene (SNCA) expression; actives 0.12% (n = 150,000); AID 1671193, 2021; HEK-293-SNCA-luc viability, GF-AFC fluorescence, 24 h; Potency, µM (highest dose often 57.1 µM), for inactives: at the highest dose activity change, negative = cytotoxicity, hits mostly cytotoxic;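 further: potency means the concentration at half of the fitted maximal effect; 0% = DMSO-treated cells and -100% = medium-only wells without cells; nearly all actives have a fitted effect of over 30% in size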
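HEK-293-SNCA-luc cells (1500/well) plated 24 h, then exposed 24 h to a dilution series; GF-AFC added 30 min at 37C, fluorescence 405/540 nm; normalised to medium-only and DMSO wells, Hill fit.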
SNCA expr inh: Primary qHTS assay for inhibitors of alpha-synuclein gene (SNCA) expression; HEK-293 SNCA-luciferase knock-in, luminescence, 24 h; Potency, µM (series often up to 57.2 µM), inactives show at the highest dose activity change, negative = inhibition, hits mostly inhibitors; actives 0.17% (n = 140,000);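 further: potency means the concentration at half of the fitted maximal effect; plate controls were DMSO cells for no effect and cell-free wells for full effect; nearly all actives have a fitted effect of over 45% in size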
* marks the source's active call; other numbers are inactive results; i = inactive; ? = inconclusive; . = no result given; [ ] = dose if it differs, or a comment. Unless noted, the call rests on the fitted dose curve; in most records, active means well fitted curve in the direction sought with a large enough effect; inconclusive means small, poorly fitted or top-dose-only effect, or another doubt; inactive means no such curve, though single readings can be large; an effect the other way counts as inactive or inconclusive.

SMILES	IP6K1 inh	KDM5B inh	HEK293 viab	SNCA expr inh
Cc1c(-c2ccccc2)[nH]c2c(CNC(=O)c3ccc(=O)n(C)n3)cc(Cl)cc12	0	i	?	-6%
CCc1ccc(N2CC(c3noc(-c4ccc5ncccc5c4)n3)CC2=O)cc1 (stereo not given)	13	32µM*	2%	-22%
O=C(NCc1ccccn1)[C@H]1CN(Cc2ccccc2)C[C@H]1C(=O)O	0	i	14%	-16%
OC1CCC(NCc2ccc(-c3cnc4c(OCc5ccccc5)nccn34)cc2)CC1 (stereo not given)	-15	28µM*	-10%[87.6 µM]	13%[87.6 µM]
CCCNC(=O)NC(=O)CN(CCC1CCCCC1)CC(N)=O	.	i	.	.
O=C(Nc1ccc(F)cc1)c1cnn2ncccc12	7	?	-8%[87.6 µM]	118%[87.6 µM]
COCCNC(=O)c1cn2ccnc(-c3ccc(OC)cc3)c2n1	16	20µM*	-5%	-1%
C#CCNC(=O)c1nc(C(C)(C)C)c2cnccn12	-15	50µM*	3%[87.6 µM]	-5%[87.6 µM]
CN(C)C(=O)c1ccc2c(c1)n(Cc1ccc(F)cc1)c(=O)c1ccnn12	0	28µM*	-2%	16%
CCn1c(=O)c2ccnn2c2ccc(C(=O)NCc3ccc(OC)cc3OC)cc21	8	?	2%	-14%
COc1ccc(-c2ccc(C(=O)NCc3cccc(F)c3)c(Cl)c2)nn1	-2	.	.	.
CN(C)CC(=O)N1CCC2(C1)CN(C)c1ccc(C(=O)Nc3ccccc3)cc12 (stereo not given)	18	?	3%[87.6 µM]	4%[87.6 µM]
COc1ccc(Nc2ccnc(N3CCC(NC(=O)Cc4cccc(Cl)c4)CC3)n2)cc1	6	.	?	-15%
Cc1cc2c(-c3ccccc3)nc(-c3c(C)noc3C)cc2[nH]1	-20	i	-3%[87.6 µM]	27%[87.6 µM]
Fc1ccccc1-c1cc2c(ccn2Cc2ccncc2)c(N2CCOCC2)n1	9	28µM*	-14%[87.6 µM]	-21%[87.6 µM]
C[S+](=O)([O-])CCn1ncc2cc(OCc3cccc(-c4ccc(F)cc4)c3)ccc21	-3	35µM*	-21%[87.6 µM]	-6%[87.6 µM]
Cn1nc(-c2nncn2CC2CC2)c2c1CCN(C(=O)c1n[nH]c3ccccc13)C2	-7	20µM*	-21%	4%
COc1cccc(-c2ccnc3nc(C4CCC4)nn23)c1	-10	28µM*	2%	2%
Cc1cc(CNc2ccc(-c3nc(CCCc4ccccc4)no3)cn2)no1	22	28µM*	-18%	57%
Cc1ccc(-c2ccc(C=O)cc2)cc1Cl	-13	50µM*	-11%[87.6 µM]	116%[87.6 µM]
COc1ccc(-c2ccc3nnc(CNC(=O)c4ccco4)n3n2)cc1	6	32µM*	9%	9%
CCN(C(=O)c1c(O)c2c(Cl)cccc2n(C)c1=O)c1ccccc1	.	.	?	5.4µM*
COc1ccc(OC)c(NC(=O)Cn2c(-c3ccc(F)cc3)nc(C)c(CCO)c2=O)c1	-5	20µM*	12%	-7%
CCc1noc(-c2cccn3c(CNC(=O)C4CCCCC4)nnc23)n1	7	?	-1%	-11%
O=c1[nH]c(-c2ccc(F)cc2)nc2c1CCN(S(=O)(=O)c1cccs1)C2	21	32µM*	0%	6%
SMILES	IP6K1 inh	KDM5B inh	HEK293 viab	SNCA expr inh
Cc1ccc([S+](=O)([O-])NC2CCN(c3ccc4nnc(C5CC5)n4n3)C2)cc1 (stereo not given)	2	.	.	.
COc1cccc(-c2c(C(=O)Nc3cccc(Cl)c3)nc3sccn23)c1	-10	.	?	-30%
Cc1noc(C)c1-c1cc2cc(C(C)C)oc2c(-c2cccnc2)n1	-7	32µM*	3%[87.6 µM]	46%[87.6 µM]
CSc1ncccc1C(=O)NC1CC(c2cc(=O)[nH]c(N)n2)C1 (stereo not given)	12	i	1%	-6%
O=C(NCC1Cn2cccc2CN1Cc1ccccc1)c1ccc2cc[nH]c2c1 (stereo not given)	-2	25µM*	2%	29%
CCNC(=O)N1Cc2[nH]cnc2C[C@H]1c1nc(-c2ccc(F)c(Cl)c2)no1	-3	40µM*	-5%[87.6 µM]	21%[87.6 µM]
COc1ccc(-c2nc(N3CCOCC3)cc3c2CN(Cc2cnn(C)c2)C3=O)cc1OC	11	i	14%	36%
CN1C(=O)c2cccn2CC1CNC(=O)C1(S(=O)(=O)c2ccc(Cl)cc2)CC1 (stereo not given)	-1	i	-5%	-7%
O=C(Nc1cc(-c2cccnc2)nn1-c1ccccc1)c1ccc(C(F)(F)F)cc1	-8	.	1%	-4%
Cc1ccc(CNC(=O)Nc2cccc(-c3ccc(N4CCOCC4)nn3)c2)cc1	-13	i	-1%	-5%
CCn1nnc2cc(C(=O)Nc3nc(-c4ccc5c(c4)CCC5)cs3)ccc21	.	i	.	.
CC(=O)N1CCC(N2CC[C@@H](CO)N(C)c3nc(C)ccc3C2)CC1	-7	32µM*	2%[87.6 µM]	3%[87.6 µM]
CCC(C)S(=O)(=O)c1oc(-c2cccs2)nc1S(=O)(=O)c1ccccc1 (stereo not given)	-2	i	2.8µM*	?
CCC1CN(C(=O)c2ccc3nc(-c4ccccc4)cn3c2)CCN1C(C)C (stereo not given)	5	28µM*	3%	14%
Cc1noc(C)c1-c1cc2cc(C(C)C)oc2c(N2CCS(=O)(=O)CC2)n1	-16	32µM*	4%[87.6 µM]	-1%[87.6 µM]
CCc1[nH]c(C(=O)OCC(=O)NC2CCCCC2)c(C)c1C(=O)OC	.	i	.	.
O=C(NCc1ccc(F)cc1F)C1CCN(C(=O)c2ccc(-c3cccs3)cc2)CC1	-13	.	.	.
Cc1cc(CN(C)c2ccc(-c3nc(-c4ccccc4F)no3)cn2)on1	-2	32µM*	0%	2%
O=C(Cn1nc(-c2ccccc2)ccc1=O)NCCCN1CCOCC1	.	i	.	.
COCC(=O)Nc1ccc(-c2noc([C@@H]3CCCN3Cc3ncc[nH]3)n2)cn1	6	40µM*	0%[87.6 µM]	47%[87.6 µM]
CCOCCCNC(=O)c1nnn2cc(-c3ccccc3)[nH]c(=O)c12	-4	28µM*	-1%	19%
Cc1nn(CCO)c(C)c1NC(=O)CCc1cc2n(n1)CCCNC2	6	?	-14%	-3%
CCCCCc1c(C)nc(Nc2nc(C)c3cccc(OC)c3n2)[nH]c1=O	.	i	.	.
Cc1nnc2n1CCC(NC(=O)c1cccn1C)CC2 (stereo not given)	-2	20µM*	6%	24%
Cc1sc(NC(=O)CN2CCCCC2)nc1-c1ccccc1	.	i	.	.
O=C(Cn1nc2ccc(SCc3ccc(Cl)cc3)nn2c1=O)NCc1ccc(F)cc1	.	i	.	.
CNC(=O)c1cc(C2CC2)nc2c1c(C1CCCN(C(=O)c3ccc(F)cc3)C1)nn2C (stereo not given)	-9	.	.	.
Cc1ccccc1C(=O)NCc1ccnc2[nH]ccc12	8	?	16%[87.6 µM]	21%[87.6 µM]

High-throughput results deposited in PubChem by National Center for Advancing Translational Sciences (NCATS).
